# Laboratory results published in PubChem BioAssay AID1117359 (Southern Research Institute, 2015).
# Hit rate of the full screen: of about 1,500 compounds, about 460 (31%) were called active.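 The calls were made as follows: active = viability at or below 80% at any tested concentration, marking the compound as toxic; inactive = the rest.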 A selection follows. Entries with a potency or affinity are not part of this list.
# Test: viability loss in THP-1 monocytes – THP-1 cells, cytotoxicity control for Vif-APOBEC3G degradation inhibitor project, dose response (AID 1117359)
# Settings: THP-1 viability, CellTiter-Glo luminescence, 72 h; series mostly up to 40 µM
row,SMILES,outcome
1,CCOC(=O)c1ccc(CC(=O)c2ccc(O)c(O)c2O)o1,inactive
2,O=C(NNC(=O)c1ccccc1F)c1cccc(-n2cccc2)c1,inactive
3,Cc1ccc(C(=O)NNS(=O)(=O)c2ccc(F)cc2)cc1,inactive
4,CN(C(=O)c1ccc(OC2CCN(S(=O)(=O)N(C)C)CC2)cc1)C1CCCCC1,inactive
5,CCOC(=O)Cn1c(=O)c2c(nc3n2CCN3Cc2ccccc2)n(C)c1=O,inactive
6,O=C(Cc1ccc2c(c1)OCCO2)N1CCN(S(=O)(=O)c2cccs2)CC1,inactive
7,COc1ccc(N2CCC(CNS(=O)(=O)c3cccc(C(F)(F)F)c3)C2)cc1 (stereo not given),inactive
8,CN(C)/C=N/NC(=O)c1ccccc1Cl,inactive
9,C[C@H](NC(=O)OCc1ccccc1)C(=O)NNC(=O)[C@H](C)NC(=O)OCc1ccccc1,inactive
10,COC(=O)c1ccc(COc2ccc(/C=N/Nc3cccc(C(=O)O)c3)cc2)cc1,inactive
11,O=c1cc(OCc2ccccc2)cc[nH]1,inactive
12,O=C(Nc1ccc(COc2ccccc2)cc1)Oc1ccccc1N1CCOCC1,inactive
13,CCN(CC(=O)Nc1c(F)cccc1F)C(=O)c1cccc(-n2cccc2)c1,inactive
14,CCCCC1=CC2=C(c3ccco3)C(=O)C(C)(OC(=O)c3ccc(OC)cc3)C(=O)C2=CN1CCCCO (stereo not given),inactive
15,CC(=O)Nc1ccc(C=C(C#N)c2ccc(C)cc2)cc1,inactive
16,CCOc1ccc(CCNC(=O)C2CC(C)=CCC2C(=O)O)cc1OCC (stereo not given),inactive
17,CCCCc1cc(=O)oc2cc(OCC(=O)N(CC)CC)c(Cl)cc12,inactive
18,C[C@H](NC(=O)NCc1cccs1)C(=O)O,inactive
19,CSc1cccc(NC(=O)C(C)C)c1,inactive
20,CCOC(=O)c1cc2c(c(CCO)n1)[C@H](CCO)N(S(=O)(=O)C(C)(C)C)C2,inactive
21,Cc1oc(/N=C/c2cccc3ccccc23)c(C#N)c1C,inactive
22,CCN1CCN(Cc2cc(=O)oc3ccc(C)cc23)CC1,inactive

row,SMILES,outcome
1,COC(=O)C(Cc1c[nH]c2ccccc12)NC(=O)C(C)C (stereo not given),inactive
2,Cc1ccc(NC(=O)C(C)Sc2nc3nc(C)cc(C)n3n2)cc1 (stereo not given),inactive
3,O=S(=O)(c1ccc2nc(-c3ccco3)c(-c3ccco3)nc2c1)N1CCOCC1,inactive
4,Cc1ccc(CNC(=O)CN(c2cccc([N+](=O)[O-])c2)S(C)(=O)=O)cc1,inactive
5,CC(NC(=O)C(NS(=O)(=O)c1cccs1)C(C)C)c1ccc(S(N)(=O)=O)cc1 (stereo not given),inactive
6,Cc1cc(=O)nc2c3ccccc3n(C(C)C(=O)NCCC(C)C)n12 (stereo not given),inactive
7,Cc1cc(C)cc(N(CCC#N)C(=O)CSc2nc3nc(C)cc(C)n3n2)c1,inactive
8,Cc1ccc(OCc2ccc(C(=O)NN)o2)cc1C,inactive
9,Cc1c(NC(=O)COC(=O)c2ccccc2Cl)c(=O)n(-c2ccccc2)n1C,inactive
10,NC(=O)c1ccc(NC(=O)CSc2nc3ccccc3c(=O)n2CCCN2CCOCC2)cc1,inactive
11,O=C(NC1CCCCC1)C(c1ccc(Cl)cc1)N(C(=O)c1ccccn1)c1cccnc1 (stereo not given),inactive
12,Cc1ccccc1Cn1cc(NC(=O)c2cc(C3CC3)on2)cn1,inactive
13,O=C(c1cccc(S(=O)(=O)N2CCCC2)c1)N1CCOCC1,inactive
14,COc1ccc(NC(=S)N(CCCN2CCCC2)Cc2ccco2)cc1,inactive
15,CCOC(=O)C1(Cc2ccc(OC)cc2)CCN(C(=O)c2cccc3nccnc23)CC1,inactive
16,CCOc1ccc(-n2c(C)nc(O)c2N=Nc2ccccc2)cc1,inactive
17,COc1cccc(NC(=O)Nc2nnc(N3C(C)CCCC3C)s2)c1 (stereo not given),inactive
18,O=C1N=C(N2CCN(c3ccccc3)CC2)S/C1=C\c1ccco1,inactive
19,CCCCn1c(N)c(N(CCOC)C(=O)c2cc(-c3ccco3)nc3ccccc23)c(=O)[nH]c1=O,inactive
20,C=CCOc1ccc(/C=C2\SC(=S)N(CCC(=O)O)C2=O)cc1,inactive
21,CCOc1ccc(/C=C2\SC(=S)N(CCC(=O)O)C2=O)cc1,inactive
22,CN(CCC#N)C(=O)COC(=O)c1c2c(nc3ccccc13)/C(=C\c1ccco1)CC2,inactive

row,SMILES,outcome
1,COc1ccccc1C(C#N)N1N=C(C)CC1(C)C (stereo not given),inactive
2,CCCN(CC(=O)Nc1ccccc1C)C(=O)COC(=O)c1cnc(C)cn1,inactive
3,O=C(COc1ccccc1C(=O)O)Nc1ccc(SC(F)F)cc1,inactive
4,COc1ccccc1NC(=O)COC(=O)c1cc2c(s1)CCC2,inactive
5,CN(C)CCCN(CCCN(C)C)C(=S)Nc1ccc(S(=O)(=O)N2CCOCC2)cc1,inactive
6,CCNc1ccc(Br)cc(C(=O)/C=C/c2ccc(Cl)cc2)c1=O,inactive
7,CNc1ccc(Br)cc(C(=O)/C=C/c2ccc(OC)cc2)c1=O,inactive
8,COc1ccc(Br)c(C(=O)NC(C)(C)CO)c1,inactive
9,O=C(CCc1ccccc1)NNC(=S)NCCc1ccccc1,inactive
10,O=C1CCCCC1Oc1ccc2ccc(=O)oc2c1 (stereo not given),inactive
11,Cc1ccc(OCCC(=O)OCC(=O)c2ccc3c(c2)NC(=O)CO3)cc1,inactive
12,Oc1ccc(/C=N/N2CCOCC2)c(O)c1O,inactive
13,Oc1ccc(/C=N/N2CCCCC2)c(O)c1O,inactive
14,CN=c1scc(C)n1/N=C/c1ccc(O)c(O)c1O,inactive
15,CCOC(=O)C1CCCN(C(=O)c2cc(-c3ccco3)nc3ccccc23)C1 (stereo not given),inactive
16,Cc1nn(Cc2ccccc2)c(C)c1/C=N/NC(=O)c1ccccc1O,inactive
17,C=C(C)C(=O)Nc1cccc(C2=NOC3(C2)C[C@@H](C(N)=O)N(C(=O)/C=C/CC)C3)c1 (stereo not given in full),inactive
18,O=C1N=C(N2CCOCC2)SC1=Cc1ccco1,inactive
19,O=C(/C=C/c1ccco1)c1cccnc1,inactive
20,COc1cc(-n2cnnn2)ccc1S(=O)(=O)N1CCOCC1,inactive
21,O=[N+]([O-])c1ccc(Cl)c(S(=O)(=O)Nc2cccc(S(=O)(=O)NC3=NCCC3)c2)c1,inactive
22,CN1CCN(/C=C(\C#N)S(=O)(=O)c2ccc(Cl)cc2)CC1,inactive

row,SMILES,outcome
1,CC(C)(C)NC(=O)/C(=C/c1ccco1)c1ccccc1,inactive
2,COc1ccc(CN2CCSCC2)cc1C,inactive
3,COc1ccc(C(=O)CSc2nnc3n2CCCN3C(=O)Nc2ccccc2)cc1,inactive
4,CCC1=NN2C(=N)/C(=C\c3cccn3-c3cccc(Cl)c3)C(=O)N=C2S1,inactive
5,O=C(Nn1cnnc1)c1cc(-c2cccc(Br)c2)nc2ccccc12,inactive
6,CC(C)Cn1c(SCC(=O)Nc2cccnc2Cl)nnc1-c1ccco1,inactive
7,CC(CNc1ccccc1O)C(=O)O (stereo not given),inactive
8,C=CCc1cc(Cl)ccc1OC(=O)Nc1cccc(Cl)c1,inactive
9,[O-]/[N+](=C\C=C\c1ccccc1)c1ccccc1,inactive
10,O=C(COC(=O)C12CC3CC(CC(Br)(C3)C1)C2)Nc1ccc2[nH]c(=O)[nH]c2c1,inactive
11,Cc1cccc(NC(=O)CSc2nnc(CCC(=O)Nc3ccc(C)c(Cl)c3)n2C)c1,inactive
12,N=C1C=CC=C2C1=NC1(CCCCC1)N2O,inactive
13,CC(=O)c1ccc(N2C(=NC(=O)C3CCCO3)SC3CS(=O)(=O)CC32)cc1 (stereo not given),inactive
14,C[C@@H]1NC(=O)[C@H](CCC(N)=O)NC(=O)c2cc([N+](=O)[O-])cc(I)c2NCCC[C@@H](C(N)=O)NC1=O,inactive
15,Cn1cc(CN2CCN(CCO)CC2)c(-c2ccc(Oc3ccccc3)cc2)n1,inactive
16,O=C(CSc1nnc(Cc2ccc(Cl)cc2)o1)Nc1ccccc1,inactive
17,COc1ccccc1N1C(=O)CC(Nc2ccc(N3CCOCC3)cc2)C1=O (stereo not given),inactive
18,COc1cccc(CNCC(=O)Nc2ccc(N3CCOCC3)cc2)c1,inactive
19,O=C(CC1C(=O)NCCN1Cc1ccc(F)cc1)NCCN1CCCc2ccccc21 (stereo not given),inactive
20,CCc1cccc(NC(=O)CCS(=O)(=O)c2ccc(Br)cc2)c1,inactive
21,O=C(CSc1nccc(=O)[nH]1)Nc1ccc2c(c1)OCCO2,inactive
22,COc1ccc(NC(=O)C2CCCNC2)cc1OCC(C)C (stereo not given),inactive

row,SMILES,outcome
1,Cc1cc(/C=C2\SC(=S)NC2=O)c(C)n1-c1ccccc1,inactive
2,Cc1c(C)n(C(=O)CSc2nc3ccccc3[nH]2)c2ccccc12,inactive
3,COc1ccc(C(=O)NC2CC3CCCC(C2)N3CC(C)C)cc1 (stereo not given),inactive
4,Cc1ccc(NC(=O)CSc2nnc([C@H](C)NC(=O)OC(C)(C)C)o2)c(C)c1,inactive
5,CCOc1cc(C(C(=O)NCC2CCCO2)N(C(=O)Cn2nnc3ccccc32)c2cccc(OC)c2)ccc1O (stereo not given),inactive
6,COc1cc(/C=C2/C(=O)N(c3ccc(Br)cc3)N=C2C)cc(OC)c1OC,inactive
7,O=C1NCC(O)=C1C=NC12CC3CC(CC(C3)C1)C2,inactive
8,CCN(CC)C(=O)CN1C(=O)C2(NC(=O)c3ccccc3N2)c2ccccc21 (stereo not given),inactive
9,CCc1cc2c(=O)n(-c3ccc(C)cc3)cnc2s1,inactive
10,CC(=O)NC1=NC(=O)/C(=C/c2cc(C)n(-c3cccc(C(=O)O)c3)c2C)S1,inactive
11,O=C1NC(c2cccc(Br)c2)=N/C1=C\c1ccco1,inactive
12,O=C1CC(c2ccco2)CC(O)=C1C=Nc1cc(Cl)ccc1Cl (stereo not given),inactive
13,Nc1ccccc1NC1=CC(=O)CC(c2ccco2)C1 (stereo not given),inactive
14,O=C1CCC/C(=N\NC(=O)c2ccc(COc3cccc4cccnc34)cc2)C1,inactive
15,O=C(NN(C(=O)c1ccccc1)c1ccccc1)c1ccccc1,inactive
16,Oc1ccc(/C=N/N2CCCCC2)c(O)c1,inactive
17,S=c1[nH]nc(C2CC2)n1Cc1ccco1,inactive
18,CCC(C)[C@H](NC(=O)Nc1ccccc1F)C(=O)OC (stereo not given in full),inactive
19,Cc1nc2ccccc2n2c(O)c(CC(=O)O)cc12,inactive
20,O=S(=O)(O)c1cc(Cl)cc(N=Nc2ccc(O)cc2O)c1O,inactive
21,Cc1nc2ccc(NS(=O)(=O)c3ccc(F)cc3F)cc2s1,inactive
22,CC(C)CN(C(=O)CN1CCN(c2ccc(O)cc2)CC1)c1c(N)n(CC(C)C)c(=O)[nH]c1=O,inactive
